# According to the supplement of paper PMC8728848:
# The sample as a whole holds a higher share of the strongest signals than the screen did.
# B1: DC-ASGPR S+GEE (Homo sapiens) (protein)
# chain: MTRTYENFQYLENKVKVQGFKNGPLPLQSLLQRLRSGPCHLLLSLGLGLLLLVIICVVGFQNSKFQRDLVTLRTDFSNFTSNTVAEIQALTSQGSSLEETIASLKAEVEGFKQERQAVHSEMLLRVQQLVQDLKKLTCQVATINNNGEEASTEGTCCPVNWVEHQDSCYWFSHSGMSWAEAEKYCQLKNAHLVVINSREEQNFVQKYLGSAYTWMGLSDPEGAWKWVDGTDYATGFQNWKPGQPDDWQGHGLGGGEDCAHFHPDGRWNDDVCQRPYHWVCEAGLGQTSQESH
# Columns and labels:
# Experiment in all cases: glycan array binding signal (z-score within array); higher = stronger binding
# Conditions in all cases: glycan notation: IUPAC condensed, linker removed
# [1] = molecular target: Fuc(a1-2)Gal(b1-3)GalNAc(b1-3)Gal(a1-4)Gal(b1-4)Glc
# Outline: (§1)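 Arrays were curated from the Consortium for Functional Glycomics database, 3228 in total, and kept only where the protein sequence was available. Binding is expressed as a within-array Z-score. This score was averaged across arrays of the same protein sequence at different concentrations or buffers and across linkers, and negative values can be read as non-binding.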
# [2] = molecular target: Fuc(a1-2)Gal(b1-4)[Fuc(a1-3)]GlcNAc
# Outline: as §1
# [3] = molecular target: Fuc(a1-2)[Gal(a1-3)]Gal(b1-3)GlcNAc(b1-6)GalNAc
# Outline: as §1
# [4] = molecular target: Fuc(a1-2)[GalNAc(a1-3)]Gal(b1-4)GlcNAc(b1-3)Gal(b1-4)GlcNAc
# Outline: as §1
# [5] = molecular target: Fuc(a1-2)[GalNAc(a1-4)]Gal(b1-4)GlcNAc
# Outline: as §1
# [6] = molecular target: Fuc(a1-2)[GalNAc(b1-3)]Gal
# Outline: as §1
# [7] = molecular target: Fuc(a1-3)[Gal(b1-4)]GlcNAc(b1-2)Man(a1-3)[Fuc(a1-3)[Gal(b1-4)]GlcNAc(b1-2)Man(a1-6)]Man(b1-4)GlcNAc(b1-4)GlcNAc
# Outline: as §1
# [8] = molecular target: Gal(a1-3)Gal(b1-3)GlcNAc(b1-3)GalNAc
# Outline: as §1
# [9] = molecular target: Gal(a1-3)Gal(b1-3)GlcNAc(b1-6)GalNAc
# Outline: as §1
# [10] = molecular target: Gal(a1-3)Gal(b1-4)GlcNAc(b1-6)GalNAc
# Outline: as §1
# [11] = molecular target: Gal(b1-3)GlcNAc(b1-6)GalNAc
# Outline: as §1
# [12] = molecular target: Gal(b1-3)GlcNAc6S
# Outline: as §1
# [13] = molecular target: Gal(b1-3)[Neu5Ac(a2-6)]GlcNAc(b1-4)Gal(b1-4)Glc
# Outline: as §1
# [14] = molecular target: Gal(b1-4)GlcNAc(b1-3)Gal(b1-4)GlcNAc
# Outline: as §1
# [15] = molecular target: Gal(b1-4)GlcNAc(b1-3)Gal(b1-4)GlcNAc(b1-3)Gal(b1-4)GlcNAc(b1-3)Gal(b1-4)GlcNAc(b1-2)[Gal(b1-4)GlcNAc(b1-3)Gal(b1-4)GlcNAc(b1-3)Gal(b1-4)GlcNAc(b1-3)Gal(b1-4)GlcNAc(b1-6)]Man(a1-6)[Gal(b1-4)GlcNAc(b1-3)Gal(b1-4)GlcNAc(b1-3)Gal(b1-4)GlcNAc(b1-3)Gal(b1-4)GlcNAc(b1-2)Man(a1-3)]Man(b1-4)GlcNAc(b1-4)[Fuc(a1-6)]GlcNAc
# Outline: as §1
# [16] = molecular target: Gal6P(b1-4)GlcNAc
# Outline: as §1
# [17] = molecular target: Gal6S(b1-4)GlcNAc
# Outline: as §1
# [18] = molecular target: GalNAc(b1-3)Gal(a1-4)Gal(b1-4)GlcNAc
# Outline: as §1
# [19] = molecular target: GalNAc(b1-3)Gal(a1-4)Gal(b1-4)GlcNAc(b1-3)Gal(b1-4)Glc
# Outline: as §1
# [20] = molecular target: GalNAc(b1-4)GlcNAc(b1-3)GalNAc(b1-4)GlcNAc
# Outline: as §1
# [21] = molecular target: GalNAc3S(b1-4)[Fuc(a1-3)]GlcNAc
# Outline: as §1
# [22] = molecular target: Glc(b1-4)Glc
# Outline: as §1
# [23] = molecular target: GlcNAc(a1-4)Gal(b1-4)GlcNAc
# Outline: as §1
# [24] = molecular target: GlcNAc(b1-3)Gal(b1-4)GlcNAc(b1-3)Gal(b1-4)GlcNAc(b1-3)Gal(b1-4)GlcNAc(b1-2)Man(a1-3)[GlcNAc(b1-3)Gal(b1-4)GlcNAc(b1-3)Gal(b1-4)GlcNAc(b1-3)Gal(b1-4)GlcNAc(b1-2)Man(a1-6)]Man(b1-4)GlcNAc(b1-4)GlcNAc
# Outline: as §1
# [25] = molecular target: GlcNAc(b1-3)GalNAc
# Outline: as §1
# [26] = molecular target: GlcNAc(b1-4)GlcNAc(b1-4)GlcNAc(b1-4)GlcNAc(b1-4)GlcNAc(b1-4)GlcNAc
# Outline: as §1
# [27] = molecular target: GlcNAc(b1-6)GalNAc
# Outline: as §1
# [28] = molecular target: Man(a1-3)[Man(a1-6)]Man(a1-6)[Man(a1-2)Man(a1-3)]Man(b1-4)GlcNAc(b1-4)GlcNAc
# Outline: as §1
# [29] = molecular target: Man(a1-3)[Man(a1-6)]Man(b1-4)GlcNAc(b1-4)GlcNAc
# Outline: as §1
# [30] = molecular target: Man(a1-3)[Man(a1-6)]Man(b1-4)GlcNAc(b1-4)[Fuc(a1-6)]GlcNAc
# Outline: as §1
# [31] = molecular target: Man(b1-4)GlcNAc
# Outline: as §1
# [32] = molecular target: Neu5Ac(a2-3)Gal(b1-3)GalNAc(b1-4)[Neu5Ac(a2-3)]Gal(b1-4)Glc
# Outline: as §1
# [33] = molecular target: Neu5Ac(a2-3)Gal(b1-3)GlcNAc(b1-6)GalNAc
# Outline: as §1
# [34] = molecular target: Neu5Ac(a2-3)Gal(b1-4)GlcNAc(b1-2)Man(a1-3)[Neu5Ac(a2-6)Gal(b1-4)GlcNAc(b1-2)Man(a1-6)]Man(b1-4)GlcNAc(b1-4)GlcNAc
# Outline: as §1
# [35] = molecular target: Neu5Ac(a2-3)Gal(b1-4)GlcNAc(b1-3)Gal
# Outline: as §1
# [36] = molecular target: Neu5Ac(a2-3)Gal(b1-4)GlcNAc(b1-6)GalNAc
# Outline: as §1
# [37] = molecular target: Neu5Ac(a2-3)Gal6S(b1-4)GlcNAc
# Outline: as §1
# [38] = molecular target: Neu5Ac(a2-6)Gal(b1-4)GlcNAc(b1-2)Man(a1-6)[Gal(b1-4)GlcNAc(b1-2)Man(a1-3)]Man(b1-4)GlcNAc(b1-4)GlcNAc
# Outline: as §1
# [39] = molecular target: Neu5Ac(a2-6)GalNAc(b1-4)GlcNAc6S
# Outline: as §1
# [40] = molecular target: Neu5Ac(a2-8)Neu5Ac(a2-3)Gal(b1-3)GalNAc(b1-4)[Neu5Ac(a2-8)Neu5Ac(a2-3)]Gal(b1-4)Glc
# Outline: as §1
# [41] = molecular target: Neu5Ac(a2-8)Neu5Ac(a2-8)Neu5Ac(a2-8)Neu5Ac(a2-3)[GalNAc(b1-4)]Gal(b1-4)Glc
# Outline: as §1
# [42] = molecular target: Neu5Gc(a2-3)Gal(b1-4)Glc
# Outline: as §1
binder,measurement,setting,value
B1,glycan array binding signal (z-score),[1],0.011
same,glycan array binding signal (z-score),[2],-0.28
same,glycan array binding signal (z-score),[3],3.42
same,glycan array binding signal (z-score),[4],0.807
same,glycan array binding signal (z-score),[5],3.75
same,glycan array binding signal (z-score),[6],4
same,glycan array binding signal (z-score),[7],-0.015
same,glycan array binding signal (z-score),[8],-0.224
same,glycan array binding signal (z-score),[9],4.91
same,glycan array binding signal (z-score),[10],3.92
same,glycan array binding signal (z-score),[11],3.77
same,glycan array binding signal (z-score),[12],-0.332
same,glycan array binding signal (z-score),[13],-0.315
same,glycan array binding signal (z-score),[14],-0.268
same,glycan array binding signal (z-score),[15],-0.145
same,glycan array binding signal (z-score),[16],-0.321
same,glycan array binding signal (z-score),[17],-0.262
same,glycan array binding signal (z-score),[18],4.67
same,glycan array binding signal (z-score),[19],4.39
same,glycan array binding signal (z-score),[20],3.84
same,glycan array binding signal (z-score),[21],-0.27
same,glycan array binding signal (z-score),[22],-0.376
same,glycan array binding signal (z-score),[23],-0.318
same,glycan array binding signal (z-score),[24],-0.276
same,glycan array binding signal (z-score),[25],-0.312
same,glycan array binding signal (z-score),[26],-0.22
same,glycan array binding signal (z-score),[27],3.74
same,glycan array binding signal (z-score),[28],-0.252
same,glycan array binding signal (z-score),[29],-0.021
same,glycan array binding signal (z-score),[30],-0.295
same,glycan array binding signal (z-score),[31],-0.339
same,glycan array binding signal (z-score),[32],-0.329
same,glycan array binding signal (z-score),[33],4.84
same,glycan array binding signal (z-score),[34],-0.297
same,glycan array binding signal (z-score),[35],-0.325
same,glycan array binding signal (z-score),[36],4.38
same,glycan array binding signal (z-score),[37],-0.32
same,glycan array binding signal (z-score),[38],-0.355
same,glycan array binding signal (z-score),[39],0.608
same,glycan array binding signal (z-score),[40],-0.342
same,glycan array binding signal (z-score),[41],1.61
same,glycan array binding signal (z-score),[42],-0.351
